Bioassay records: PubChem BioAssay, National Center for Advancing Translational Sciences (NCATS)
Lassa entry inh: inhibitors of Lassa virus binding or cell entry; AID 540256; Lassa virus pseudotype entry inhibition, cell reporter; actives 1.2% (n = 300,000); Potency, µM (doses to about 37.9 µM), for the others: at the top dose activity change, negative = inhibition, actives largely listed as inhibitors; calls by dose curve; tested in HEK293 cells; also: nearly all actives have a fitted effect of over 50% in size
Vaccinia Venus: inhibitors of vaccinia virus (Venus reporter) | Vaccinia virus Venus reporter expression, fluorescence | Potency, µM (highest dose often 36.5 µM), for the others: top-dose activity change, negative = inhibition, most hits filed as inhibitors | actives 0.46% (n = 330,000); calls by dose curve; tested in A549 cells; also: nearly all actives have a fitted effect of over 30% in size
Marburg entry inh: blocks Marburg virus binding to or entry into cells. actives 1.8% (n = 300,000). AID 540276. Potency, µM (doses to about 37.8 µM), inactives show top-dose activity change, negative = inhibition, actives largely listed as inhibitors. Marburg virus pseudotyped entry inhibition, cell reporter; calls by dose curve; tested in HEK293 cells
Sm TGR inh: S. mansoni TGR enzyme inhibition | actives 3% (n = 360,000) | purified TGR, DTNB reduction, TNB absorbance 405 nm | Q962Y6 | Potency, µM (doses to about 114 µM), for inactives: at the highest dose activity change, negative = inhibition, actives largely listed as inhibitors; active = well fitted inhibition curve with a large enough effect; inconclusive = small, poorly fitted or top-dose-only effect; inactive = no such curve, though single readings can be large or run the other way; also: nearly all actives have a fitted effect of over 60% in size
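Kinetic colorimetric format: TGR-catalysed, NADPH-driven DTNB reduction monitored via TNB absorbance. Enzyme dispensed at 20 nM; compound exposure 15 min at room temperature before reaction start.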
VACV mCherry inh: vaccinia inhibition (mCherry reporter); Vaccinia virus mCherry reporter infection, fluorescence; Potency, µM (series often up to 36.5 µM), inactives show top-dose activity change, negative = inhibition, most hits filed as inhibitors; actives 0.63% (n = 310,000); calls by dose curve; tested in A549 cells; also: nearly all actives have a fitted effect of over 35% in size
FMDV antiviral: antivirals against foot and mouth disease virus | FMDV antiviral cell-based qHTS | Potency, µM (titrated, usually from 57.9 µM), without a hit: at the highest dose activity change, negative = inhibition, actives largely listed as inhibitors | actives 1.2% (n = 410,000) | AID 1159524; calls by dose curve; tested in HEK293T cells; also: read-out not given here; nearly all actives have a fitted effect of over 45% in size
The depositor's hits bear a star; i = inactive; u = inconclusive; x = no result given; ! = a repeat was not active; [ ] = remark or other dose. Most compounds without a hit are left out; they make up all but 5.4% or so of the library. % is scaled to controls: 0 for no effect and ±100 for the full control effect; potency is read from the fitted curve at half-maximal effect.

SMILES	Lassa entry inh	Vaccinia Venus	Marburg entry inh	Sm TGR inh	VACV mCherry inh	FMDV antiviral
CN(Cc1cnc2nc(N)nc(N)c2n1)c1ccc(C(=O)N[C@@H](CCC(=O)O)C(=O)O)cc1	u	3.2µM*	0.04µM*!	x	1µM*!	u
Cc1c(C(=O)N2CCC(Cc3ccccc3)CC2)sc2ncnc(NCc3ccccn3)c12	x	-16%	x	x	-24%	-29%
CCOC(=O)c1cn2nc(N3CCCC3)ccc2n1	1.4µM*	-11%	3.5µM*	0%	-2%	-69%
Cc1c(NC(=O)N2CCCCCC2)c(=O)n(-c2ccccc2)n1C	15%	-8%	20%	-20%	-1%	-4%
NCCCCCc1nnc(SCc2ccc(F)cc2)o1	0%[46.1 µM]	-8%	5%[46.1 µM]	-3%	-12%	3%
CCN(CC)C(=O)N1CCC2CCCCC2C1CN1C(=O)C2=C(CCCC2)C1=O (stereo unspecified)	x	x	-14%	x	x	x
COc1ccc(CCNC(=O)/C=C/c2ccc3ccccc3n2)cc1OC	x	u	u	1%	u	28µM*
Cc1ccc(NC(NC(=O)c2cccnc2)C(Cl)(Cl)Cl)cc1 (stereo unspecified)	0%	14%	16µM*	-10%	-25%	u
N#CCCn1c(SCC(=O)NCc2ccco2)nc2ccccc21	9%	-1%	-21%	40µM*	x	-15%
COc1ccc(C(=O)Nc2ccc3ccccc3c2)cc1OC	u	-10%	2%	26%	-13%	59%
CNc1ccc(Br)cc(C(=O)/C=C/c2ccc(Cl)cc2Cl)c1=O	u	14%	u	3.5µM*	4%	10µM*
O=C(CSCc1nc2ccccc2[nH]1)Nc1ccc2ccccc2c1	-16%	x	13%	4%	x	3%
O=C(O)/C(=C\c1ccco1)NC(=O)c1ccccc1	22%	-4%	8%	-4%	i	-22%
COC(=O)N[C@H](CC(C)=O)c1ccc(Cl)cc1	x	x	3%[14.2 µM]	x	x	x
O=C(c1ccc2c(c1)OCO2)N1CCOc2ccc(CN3CCC(Oc4cccnc4)CC3)cc2C1	x	-7%	x	x	-11%	-13%
CNC(=O)C1CCC(Cn2c(=O)c3sccc3n(CC(=O)Nc3ccccc3)c2=O)CC1 (stereo unspecified)	10%[46.1 µM]	-8%	x	5%	0%	4%
CC(C)NS(=O)(=O)c1cc(F)ccc1CN1C(=O)c2cccnc2C1=O	x	x	x	2%	x	-20%
Cc1ccc(NC(=O)c2cc(-n3cnnc3)ccc2Cl)cc1	10%	x	14%	-3%	x	15%
CCCCCn1c(=O)c2ccccc2n2c(CCl)nnc12	-8%	-4%	-14%[14.2 µM]	14µM*	-9%	20µM*
CCCn1nnc(NC(=S)NC(=O)CC)n1	-3%	x	18%	-8%	x	13%
O=C(CS(=O)c1ccc(C(F)(F)F)cc1[N+](=O)[O-])Oc1ccccc1 (stereo unspecified)	u	-21%	u	35µM*	-33%	28µM*
CCN(CC)C(=O)Cn1c(=O)n(-c2ccc(Cl)cc2)c(=O)c2c3c(sc21)CCCCC3	-2%[46.1 µM]	u	u	-2%	u	-18%
CC(=O)Nc1ccc(N2Cc3ccccc3C2)cc1	u	-13%	u	13µM*	-7%	-3%
C/C(=N\NS(=O)(=O)c1ccc(Cl)c([N+](=O)[O-])c1)c1cc2ccccc2o1	u	x	-12%	50µM*	x	22%
O=c1[nH]c(CSc2nnc3ccccn23)nc2ccccc12	4%	-5%	10%	-19%	-8%	5%
SMILES	Lassa entry inh	Vaccinia Venus	Marburg entry inh	Sm TGR inh	VACV mCherry inh	FMDV antiviral
CC(=O)N(C)Cc1ccc(C(=O)CCl)cc1	-9%	-10%	-1%[46.1 µM]	11µM*	i	u
CCCOc1ccc(C2=NC(c3ccc(F)cc3)=Nc3ccc(OC)cc3N2)cc1	-19%[46.1 µM]	-13%	1%[46.1 µM]	1%	-7%	17%
CCOC(=O)c1cc(-c2ccc(F)cc2)n(CCC(=O)NC2CCC(C)CC2)c1C (stereo unspecified)	0%[46.1 µM]	-11%	x	2%	-10%	-16%
COc1cccc(-c2cc(=O)c3cc(NC(=O)c4ccc(N(C)C)cc4)ccc3[nH]2)c1	0.92µM*	u	u	-1%	-3%	-20%
COc1ccc(N2CCN(C(=O)c3ccc4c(c3)NC(=O)C(CSCc3cccc(F)c3)N4)CC2)cc1 (stereo unspecified)	x	x	x	45µM*	x	x
C=CCOc1ccc(/C(O)=C2\C(=O)C(=O)N(CCCN3CCOCC3)[C@H]2c2ccc(OC)cc2)cc1	x	x	15%	x	x	x
CN1CCN(c2ccc(NC(=O)N3CCc4ccccc43)cc2)CC1	-31%[46.1 µM]	-20%	u	-1%	-30%	18µM*
O=C(c1cccs1)N1C[C@@H](O)[C@@H](n2cc(-c3ccc(F)cc3)nn2)C[C@@H]1c1ccc(Cl)cc1	-13%[46.1 µM]	x	x	x	x	x
COc1cc2c(cc1OC)C(c1ccccc1O)N(C1CC(=O)N(c3ccccc3)C1=O)CC2 (stereo unspecified)	7%	x	u	10µM*	x	-16%
COc1ccc(CCN2C(=O)c3[nH]nc(-c4ccccc4O)c3C2c2ccccc2)cc1OC (stereo unspecified)	18µM*	u	u	6%	-20%	u
CC(C)NS(=O)(=O)c1ccc(CCC(=O)NCc2ccncc2)cc1	22%	-15%	0%	5%	-13%	-2%
CN(CCO)C(=O)c1cn(C2CCCN(Cc3ccc4ccccc4c3)C2)nn1 (stereo unspecified)	x	-12%	x	x	i	-22%
Cc1ccc(S(=O)(=O)CC(=O)N(CCCN2CCOCC2)c2nc3c(F)cccc3s2)cc1	16%	-5%	4%[46.1 µM]	0%	i	6%
COc1cc2c(cc1Cl)/C(=C\CCN(C)C)c1ccccc1S2	u	u	u	28µM*	u	-21%
O=C(Nc1ccc(Cl)cc1)[C@@H]1[C@@H]2C(=O)N(c3cccc(F)c3)C(=O)[C@@H]2[C@H]2C=CC=NN21	5%	4%	26%	22µM*	-13%	-24%
CC(C)(C)C1=CC(=O)C(=O)C(C(C)(C)C)=C1	u	x	-20%	20µM*	x	28µM*
COc1ccc(NC(=O)CCn2cnc3onc(-c4ccc(F)cc4)c3c2=O)cc1OC	0%[46.1 µM]	u	x	-20%	u	10µM*
N#C/C(=C\c1ccc(-c2cc(Cl)ccc2Cl)o1)C(=O)Nc1cccc2ncccc12	3.7µM*	x	u	x	x	x
CC1=CC(=NOC(=O)c2cccc([N+](=O)[O-])c2)C=C(C)C1=O	-4%	21%	-4%	2.8µM*	i	-4%
Cc1nc(C)n(CC(=O)NCC2Cc3cc(-c4cccc(OC(F)(F)F)c4)ccc3O2)n1 (stereo unspecified)	x	-6%	x	x	-2%	-21%
